From PubChem BioAssay AID720650 (Broad Institute, 2013)
Calls of active or inactive are those of the source. No rule for the calls is given here.

Test: C difficile toxins, biochemical counterscreen, UDPG substrate absence, confirmatory dose response (AID 720650)

| Structure (SMILES) | AC50 |
| --- | --- |
| CC(=O)Nc1cnc(-c2ccccc2O)cn1 | 15.3 µM (active) |
| CC[n+]1ccc(/C=C/c2ccc(N(C)C)cc2)c2ccccc21 | 11.7 µM (active) |
| COc1ccc(CNC(=O)C2=CC(c3ccc(OC)cc3)=NS(=O)(=O)N2C)cc1 | inactive |
| Cn1cnnc1SCC(=O)NC1CCCCC1 | inactive |
| Oc1ccc(-c2nc3cnccn3c2Nc2ccc3c(c2)OCCO3)cc1 | inactive |
| CC(=O)C[C@H]1c2ccccc2S(=O)(=O)N1C1CCCCC1 | inactive |
| Nc1ccc(OCCCc2c(N)nc(N)nc2N)cc1 | 20.1 µM (active) |
| O=C(CNC(=O)c1ccccc1Br)N/N=C/c1ccc(O)cc1 | 15.7 µM (active) |
| CCS(=O)(=O)c1ccc2oc(Nc3ccc(C(C)(C)C)cc3)nc2c1 | inactive |
| CC(C(=O)OCC(=O)c1c(N)n(C)c(=O)n(C)c1=O)N1C(=O)c2ccccc2C1=O (centres undefined) | inactive |
| COc1cc(C(=O)Nc2scc(-c3ccccc3)c2C(=O)O)cc(OC)c1OC | 13.9 µM (active) |
| O=C(NCc1ccncc1)[C@@H]1CCCN1C(=O)[C@@H]1CCCN1 | inactive |
| COC1=C/C(=C/c2c(N)n3nc(CC(=O)N4CCOCC4)sc3nc2=O)C=CC1=O | inactive |
| O=C(CCn1c(=O)oc2cc(Cl)ccc21)Nc1ccc(O)cc1 | 4.49 µM (active) |
| Cn1c(=O)[nH]c(=O)c2c1[nH]c(=S)n2CCCc1ccccc1 | inactive |
| O=c1oc(-c2ccc(Br)cc2)nc2ccccc12 | inactive |
| Cc1cccc(N/N=C/c2ccncc2)c1 | 1.1 µM (active) |
| Cc1ccc(C(=O)OCC(=O)c2cc(C)n(CC3CCCO3)c2C)cc1 (centres undefined) | inactive |
| O=C(N/N=C/c1ccc(O)cc1)NC12CC3CC(CC(C3)C1)C2 | 11.2 µM (active) |
| Cc1cnc(C(=O)OCC(=O)N2C(C)CCCC2C)cn1 (centres undefined) | inactive |
| COc1cc(/C=C2\SC(=S)N(NC(=O)c3cccc(O)c3)C2=O)ccc1O | inactive |
| COc1ccc(C2=NS(=O)(=O)N(C)C(C(=O)NCc3ccc(F)cc3)=C2)cc1OC | inactive |
| CNc1nc(C23CC4CC(CC(C4)C2)C3)cs1 | inactive |
| O=C(OCC(=O)N1CCCc2ccccc21)c1ccc(C(F)(F)F)cc1 | inactive |
| COC(=O)Cc1ccc(NC(=S)NCc2ccco2)cc1 | inactive |

| Structure (SMILES) | AC50 |
| --- | --- |
| COc1cccc(C(CNc2ccc(S(=O)(=O)N3CCN(C)CC3)cc2[N+](=O)[O-])N(C)C)c1 (centres undefined) | inactive |
| CCNC(=O)C[C@@H]1CC[C@H]2[C@H](COc3ccc(NC(C)=O)cc3C(=O)N2C)O1 | inactive |
| Cc1ccc(S(=O)(=O)Nc2cccnc2Oc2ccc(Cl)cc2)cc1 | inactive |
| O=C(C[C@@H]1CC[C@H]2[C@@H](COC[C@@H](O)CN2Cc2ccc(Oc3ccccc3)cc2)O1)Nc1nccs1 | inactive |
| c1ccc2[nH]c(-c3ccc4c(c3)OCO4)nc2c1 | inactive |
| CCOC(=O)c1[nH]nc(-c2cc(CC)c(O)cc2O)c1-c1cscn1 | inactive |
| COc1cc(/C=N/NC(=O)C2(O)c3ccccc3-c3ccccc32)ccc1O | inactive |
| CNC(=O)C[C@H]1CC[C@@H]2[C@H](COc3ccc(NS(=O)(=O)c4ccccc4C)cc3C(=O)N2C)O1 | inactive |
| CC1CN=C(Nc2cccc(S(=O)(=O)N(C)C)c2)S1 (centres undefined) | inactive |
| O=C(C[C@@H]1CC[C@H]2[C@@H](COC[C@@H](O)CN2C(=O)c2ccccn2)O1)NC1CCC1 | inactive |
| COc1cc(-c2n[nH]c(=S)n2/N=C/c2cccn2C)cc(OC)c1OC | inactive |
| CCC(=O)Nc1ccc2c(c1)OC[C@H](C)N(C(=O)NC(C)C)C[C@H](C)[C@H](OC)CN(C)C2=O | inactive |
| Cc1cc(C)c2nc(C)cc(N/N=C/c3ccc(O)cc3)c2c1 | 12.1 µM (active) |
| Cc1ccc(CNCCCn2cnc(C(=O)Nc3ccc(C)c(C)c3)n2)o1 | inactive |
| COc1c2ccc(C(=O)NCCCCc3ccccc3)cc2nn1C | inactive |
| CN1CCN(C(CNC(=O)c2ccc(Br)o2)c2ccc(F)cc2)CC1 (centres undefined) | inactive |
| Cc1ccc(CNC(=O)Nc2cccc(C)c2)cc1 | inactive |
| CC(C)Cc1cc(C(=O)N2CCCC(CO)(Cc3ccc(F)cc3)C2)no1 (centres undefined) | inactive |
| O=C(Nc1ccccc1F)N1C[C@@H]2N[C@H](C1)C2c1ccc(-c2cccc(F)c2)cc1 (some centres undefined) | inactive |
| O=C(CC(c1ccccc1)c1ccccc1)Nc1ccc(O)cc1 | 13.4 µM (active) |
| CCOC(=O)c1nnn(-c2nonc2N)c1-c1ccccc1Cl | inactive |
| CCOC(=O)Cn1c(C(F)(F)F)nc2nc(Cl)c(Cl)nc21 | inactive |
| O=c1ccc2cc(O)c(O)cc2o1 | inactive |
| CC(=O)C1=CCC(c2ccc(C)cc2)N(S(=O)(=O)c2ccc(C)cc2)C1 (centres undefined) | > 39 µM (inactive) |
| COCC(=O)N1CC[C@@H]2[C@H]1c1cc(-c3ccc(F)cc3)ccc1N(C)[C@H]2CO | 7.2 µM (active) |

| Structure (SMILES) | AC50 |
| --- | --- |
| C=C1CCN(Cc2ccccc2)S(=O)(=O)c2ccccc21 | inactive |
| CCCNC(=O)C1CC(=O)N(c2ccc(OCC)cc2)C1 (centres undefined) | inactive |
| CCCNC(=O)N1CC[C@@H]2[C@H]1c1cc(-c3ccccc3)ccc1N(C)[C@H]2CO | 3.8 µM (active) |
| c1ccc(Cc2nnc3n2N=C(c2ccccc2)CS3)cc1 | inactive |
| O=[N+]([O-])c1c(Nc2ccccc2O)ccc2nonc12 | > 39 µM (inactive) |
| CNC(C(=O)c1ccccc1)C(OC)c1cccc([N+](=O)[O-])c1 (centres undefined) | inactive |
| Cc1ccc(CN2C(=O)CN=C(c3ccccc3)c3ccccc32)cc1 | inactive |
| CN1CC(=O)N/C1=N\C(=O)Nc1ccc(O)cc1 | inactive |
| COCC(=O)N1CC[C@H]2[C@@H]1c1cc(-c3ccc(OC)cc3)ccc1N(C)[C@H]2CO | 7.62 µM (active) |
| CC(=O)Nc1ccc(N(C(=O)c2ccco2)C(C(=O)NC2CCCC2)c2cccs2)cc1 (centres undefined) | inactive |
| CCOC(=O)c1cccc(NC(=O)CCNS(=O)(=O)c2cccc3nonc23)c1 | inactive |
| CCOc1ccc2ccccc2c1/C=N/NC(=O)c1ccncc1 | inactive |
| CCc1[nH]c(=O)c(C#N)c2c1CCCC2 | inactive |
| CC(Oc1ccc(Cl)cc1Cl)C(=O)Nc1ccc(O)cc1 (centres undefined) | 12.9 µM (active) |
| CCCS(=O)(=O)NC(=O)C1(C)CCN(C(=O)c2ccco2)C1 (centres undefined) | inactive |
| COc1ccc([N+](=O)[O-])cc1NC(=S)NC(C)=O | inactive |
| Cc1ccc(C(=O)NC(=O)OCCn2c(C)cnc2[N+](=O)[O-])cc1 | inactive |
| COc1ccccc1-n1c(CCC(=O)O)ccc1-c1ccccc1 | inactive |
| O=C(COc1ccc2ccc(=O)oc2c1)NCCN1CCOCC1 | inactive |
| COc1ccc(/C=C2/C(=O)C(C)(C(C)C)CCC2C)cc1 (centres undefined) | inactive |
| CC(=O)Nc1ccc(NC(=O)Cc2ccc(S(=O)(=O)N3CCCCC3)cc2)cc1 | inactive |
| COc1ccccc1CNC(=O)CN(c1ccc(C)cc1)S(=O)(=O)c1c(C)n[nH]c1C | inactive |
| COc1cc(NC(=O)CCc2nnc3ccc(N4CCC(C)CC4)nn23)cc(OC)c1 | inactive |
| CC(=O)N/C(=C\c1ccccc1)C(=O)Nc1ccc(O)cc1 | 17 µM (active) |
